In experiment [1] the test system is Hepatitis C virus NS3 helicase. The experiment can be described thus: HCV NS3 helicase inhibitors, primary screen, biochemical, fluorescence polarization, LOPAC1280 library (AID 687035; in the data active = inhibition above about 37%). Conditions: Purified HCV NS3 helicase, Cy5-dT15 ssDNA binding fluorescence polarization; stronger effect = higher value; concentration not given here. For orientation: In fluorescence polarisation assays a small probe gives low polarisation when free and higher when bound to something large.

The nature of experiment [2]: Cy5 fluorescence quenching or enhancement artefacts, artefact control for HCV NS3 helicase inhibitor project, biochemical, LOPAC1280 (AID 687037; call rule not given here). The following applies: Cy5-DNA-NS3h complex fluorescence interference counterscreen. Background: A counterscreen serves to expose hits that act by an unwanted route or on another target.
Experiment [3] is described as follows: stimulators of nuclear beta-catenin in C2C12, primary screen, imaging, WNT3A-conditioned medium, mouse C2C12, NPC library (AID 1117326; in the data active = nuclear beta-catenin stimulation mostly above about 4.2%, no sharp cut-off; inactive = mostly below about 10%). Conditions: stronger effect = higher value.
Experiment [4] is described as follows: stimulators of insulin release from INS-1E, primary screen, cell-based, 5 mM glucose, NPC library (AID 1117329;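 active = compound raises insulin release from rat beta cells at 5 mM glucose, no numeric limit stated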). The following applies: rat INS-1E insulin secretion, at 10 µM, stronger effect = higher value.
Experiment [5] can be described thus: growth inhibition of GSK3B-pretreated HCT116 cells – cell-based, CellTiter-Glo, 0.2 to 20 µM (AID 1117336;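 active = compounds lowering colon cancer cell viability after pretreatment blocking the GSK3B kinase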). Conditions: HCT116 viability after GSK3B inhibitor, at 20 µM, stronger effect = higher value. Background: ATP-based viability assays read luminescence as a measure of living cells.
Experiment [6] in a line: inhibition of endothelial tube formation, primary screen, imaging, VEGF stimulated, CD31 staining, tube area, NPC library (AID 1117340;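 active = compound that reduces growth-factor-driven endothelial tube area in a mixed cell culture, no cutoff stated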). The following applies: VEGF-stimulated ADSC/ECFC co-culture, at 10 µM, stronger effect = higher value.
The nature of experiment [7]: glucagon-like peptide 1 release enhancers, primary assay, NCI-H716 cell line, NPC library (AID 1117341;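 active = compound raises GLP1 secretion from the human gut endocrine cells, with no numeric limit stated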). Conditions: NCI-H716 cells, at 10 µM, stronger effect = higher value.
Experiment [8] can be described thus: HCT116 colon cancer cell growth inhibition, primary screen, CellTiter-Glo luminescence, NPC library (AID 1117342;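 active = compounds that lower survival of HCT116 colon cancer cells in the luminescence readout, no numeric limit stated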). The following applies: at 20 µM (top of the series).
Experiment [9] in a line: CellTiter-Glo luminescent readout of SW480 viability loss, NPC library primary (AID 1117343;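 active = compounds that lower viability of the colon cancer cells in the luminescence readout, with no numeric limit stated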). Conditions: CellTiter-Glo luminescence; at 20 µM (top of the series) unless noted.
Experiment [10] can be described thus: decreased DLD-1 cellular survival, CellTiter-Glo luminescent readout, NPC compound collection, primary HTS (AID 1117346;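 active = compounds that lower survival of DLD-1 colon cancer cells in the luminescence readout, no cutoff given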). The following applies: DLD-1 viability, CellTiter-Glo luminescence; at 20 µM (top of the series).
The nature of experiment [11]: sensitizers of A549 cells to miR-34 induction, primary screen, imaging, A549 dox-inducible miR-34, nuclei and caspase counts (AID 1347080). Conditions: A549 miR-34 inducible, Hoechst nuclei count, 48 h.
Experiment [12] in a line: phospholipid biosynthesis inhibitors in animal cells, primary screen, cell-based, LOPAC library, screen 4 (AID 1347384; call rule not given here). The following applies: phospholipid biosynthesis inhibition screen, at 10 µM.
A short description of experiment [13]: survival rescue of mitochondrial mutant cells in low glucose, primary screen, MELAS cybrids, Rieske KO mouse fibroblasts, CellTiter-Glo (AID 1508586;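 active = mean z-score across replicates of 1.96 or higher in either the MELAS or the Rieske mutant cell line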;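 note: z relative to plate mean and SD of compound and empty wells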).
Experiment [14] can be described thus: viability rescue of complex I mutant cybrids, primary screen, cell-based, galactose medium, ATP luminescence (AID 1645843;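 active = z-score of at least 1.8 in each of two replicates, scored against plate mean and spread of sample wells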;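 note: positive z means more ATP and so rescue of galactose-driven cybrid death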). Conditions: complex I mutant cybrid cells, 72 h, stronger effect = higher value.
A short description of experiment [15]: liver-stage malaria parasite growth inhibition, primary screen, cell-based, HepG2, luciferase luminescence, HepG2 viability (AID 624349; in the data active = parasite load remaining mostly below about 12%, no sharp cut-off; inactive = mostly above about 10%;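 note: 100% = mean of DMSO negative control wells on the same plate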). Conditions: P. berghei liver stage in HepG2, luciferase luminescence, concentration not given here; parasite load remaining: stronger effect = lower value; viability: measured here: HepG2 viability without parasites.
The target of experiment [16] is NAD(+) hydrolase SARM1 (Homo sapiens) (UniProt Q6SZW1). The experiment can be described thus: SARM1 TIR NADase inhibitors, cell lysate, NAD-Glo luminescence (AID 1508614;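 active = compound whose remaining NAD level is above about 45 nM, limit read from the data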;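 note: higher remaining NAD means stronger inhibition of SARM1 NADase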). The following applies: SAM-TIR HEK293T lysate NADase, at 1 µM, stronger effect = higher value.
The mark [17] stands for this setting: stronger effect = lower value, cell number ratio, induced over uninduced.
Where [18] appears, read: measured here: relative caspase fold change +Dox/-Dox.
Setting [19] is: measured here: total cells with miR-34 induction, stronger effect = lower value.
[20] abbreviates: measured here: total cells without miR-34 induction.
The mark [21] stands for this setting: MELAS cybrid survival, CellTiter-Glo 48 h, stronger effect = higher value.
Setting [22] is: Rieske KO mouse fibroblast survival, CellTiter-Glo 72 h.

Several values for one entry are separate records, joined by “and”; a condition that tells them apart may be missing. Equal values may be shown once. Activity calls are given as the source filed them.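 Rule for the calls, unless noted: active = compounds whose cell count with miR-34 switched on is under 0.7 times the count with it off; inactive = the rest.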

Chain of NAD(+) hydrolase SARM1 (Homo sapiens) (Q6SZW1 whole entry, looked up): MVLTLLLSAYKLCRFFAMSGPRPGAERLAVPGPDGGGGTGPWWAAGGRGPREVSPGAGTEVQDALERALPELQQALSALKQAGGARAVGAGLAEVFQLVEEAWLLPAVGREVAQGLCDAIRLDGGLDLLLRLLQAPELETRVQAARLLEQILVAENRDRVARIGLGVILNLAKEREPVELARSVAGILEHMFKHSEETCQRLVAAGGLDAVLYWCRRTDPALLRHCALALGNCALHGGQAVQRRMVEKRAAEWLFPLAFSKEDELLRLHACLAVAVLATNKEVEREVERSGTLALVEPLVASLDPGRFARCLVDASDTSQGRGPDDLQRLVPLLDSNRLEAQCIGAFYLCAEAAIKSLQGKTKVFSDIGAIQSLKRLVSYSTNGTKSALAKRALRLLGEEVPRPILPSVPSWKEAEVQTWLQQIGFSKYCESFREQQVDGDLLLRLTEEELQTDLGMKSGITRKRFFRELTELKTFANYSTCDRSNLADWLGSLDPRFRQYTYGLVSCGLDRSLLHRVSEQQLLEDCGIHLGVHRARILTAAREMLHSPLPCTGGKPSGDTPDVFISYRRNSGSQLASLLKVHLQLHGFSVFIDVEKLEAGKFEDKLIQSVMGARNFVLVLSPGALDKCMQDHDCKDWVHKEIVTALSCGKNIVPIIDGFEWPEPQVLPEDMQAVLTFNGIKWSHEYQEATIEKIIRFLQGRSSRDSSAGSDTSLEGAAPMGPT

With `NC(=O)c1cn(Cc2c(F)cccc2F)nn1`, the inhibition in experiment [1] was -5% (inactive). The fluorescence ratio (interference) in experiment [2] is 1 (inactive). Further, the nuclear beta-catenin stimulation in experiment [3] (at 10 µM) was 0.5% (inactive); in experiment [3] (stimulation, at 2 µM), 2.9%. Also, the insulin secretion stimulation in [4] was -2.7% (inactive). Also, in experiment [5], the viability decrease is -3.55% (inactive). For the same compound, the tube area decrease in experiment [6] was -8.7% (inactive). The GLP1 secretion stimulation in experiment [7] was -0.1% (inactive). Further, in experiment [8], the inhibition of viability was 18.7% (inactive). Also, the viability decrease (inhibition) in [9] was 11.5% (inactive); in [10], 5.25% (inactive). The fold change in experiment [11] (setting [17]) is 1.05 (inactive) and 0.933 (inactive); in experiment [11] (setting [18]), 0.739 and 0.557. In addition, the cell count in [11] (setting [19]) is 10500 and 8320; in [11] (setting [20]) it was 10000 and 8930. Also, the compound was classed as inactive in experiment [12]. The z-score in [13] (setting [21]) was -0.0452 (inactive); in experiment [13] (setting [22]) it was -0.156; in [14] it was 0.155 (inactive).
For the compound `CN(C)CCN1C(=O)c2ccccc2N(C)c2ccccc21`, the parasite load remaining in [15] is 18.6% (inactive). Also, in experiment [15], the viability came out at 64.5%. Moreover, the nuclear beta-catenin stimulation was 0.8% (inactive) in [3] (at 10 µM) and -0.9% in experiment [3] (stimulation, at 2 µM). Also, the insulin secretion stimulation in experiment [4] was 14.4% (inactive). Further, the viability decrease in experiment [5] is 8.2% (inactive). In experiment [6], the tube area decrease is 11.6% (inactive). Besides, the GLP1 secretion stimulation in experiment [7] is 4% (inactive). The inhibition of viability in experiment [8] is 0.3% (inactive). For the same compound, the viability decrease (inhibition) in [9] was 35.8% (inactive); in experiment [10], -35.8% (inactive). Besides, the fold change was 0.889 (inactive) in experiment [11] (setting [17]) and 1.32 in experiment [11] (setting [18]). For the same compound, the cell count in experiment [11] (setting [19]) came to 10000; in [11] (setting [20]) it was 11300. In addition, the z-score in experiment [13] (setting [21]) was 0.44 (inactive) and -0.381 (inactive); in experiment [13] (setting [22]), 0.025 and -0.152; in [14] it was 0.475 (inactive).
Regarding `Cc1ccc(Cl)c(OCC(O)CNC(C)(C)C)c1` (stereo not given), the nuclear beta-catenin stimulation in experiment [3] (at 10 µM) is 0.2% (inactive); in experiment [3] (stimulation, at 2 µM), 0.1%. Besides, the insulin secretion stimulation in experiment [4] was 1% (inactive). Also, the viability decrease in [5] is -43.6% (inactive). Moreover, the tube area decrease in experiment [6] was -6.8% (inactive). Besides, the GLP1 secretion stimulation in [7] was 0% (inactive). Besides, the inhibition of viability in experiment [8] was -1.43% (inactive). Further, the results for the viability decrease (inhibition) in experiment [9] and in experiment [10] were -8.9% (inactive) and -15.9% (inactive), respectively. Further, the fold change in experiment [11] (setting [17]) was 0.861 (inactive); in [11] (setting [18]), 0.19. Besides, the cell count came to 8600 in experiment [11] (setting [19]) and 9990 in [11] (setting [20]). In addition, the z-score in experiment [13] (setting [21]) is 0.548 (inactive); in [13] (setting [22]), -0.195; in [14], 0.405 (inactive).
Turning to `Cc1ccc(Nc2c(F)cccc2Cl)c(CC(=O)O)c1`, the nuclear beta-catenin stimulation was 1% (inactive) in experiment [3] (at 10 µM) and 3.4% in [3] (stimulation, at 2 µM). The insulin secretion stimulation in experiment [4] is -0.3% (inactive). Also, in [5], the viability decrease was 0.4% (inactive). Further, in [6], the tube area decrease is -20.6% (active). The GLP1 secretion stimulation in experiment [7] is 3.1% (inactive). Also, the inhibition of viability in [8] was -25.8% (inactive). Further, the viability decrease (inhibition) was -2.2% (inactive) in experiment [9] and -9.1% (inactive) in experiment [10]. The fold change in experiment [11] (setting [17]) is 0.931 (inactive); in [11] (setting [18]), 0.932 and 0.672. For the same compound, the cell count in experiment [11] (setting [19]) was 8200 and 8630; in experiment [11] (setting [20]), 8810 and 9270. The z-score in experiment [13] (setting [21]) was -0.194 (inactive); in [13] (setting [22]) it was 0.00857. The remaining NAD in [16] is 10 nM (inactive).
As to `O=P(O)(O)OC(CO)CO`, the nuclear beta-catenin stimulation was 0.1% (inactive) in experiment [3] (at 10 µM) and 0.7% in experiment [3] (stimulation, at 2 µM). The insulin secretion stimulation in [4] is 1.2% (inactive). For the same compound, the viability decrease in experiment [5] is 3.9% (inactive). In addition, in experiment [6], the tube area decrease was 14.1% (inactive). The GLP1 secretion stimulation in experiment [7] is -1.6% (inactive). The inhibition of viability in experiment [8] is -0.7% (inactive). Moreover, the figures for the viability decrease (inhibition) in [9] and in [10] were -2% (inactive) and -3.3% (inactive), respectively. The values for the fold change in [11] (setting [17]) and in experiment [11] (setting [18]) were 0.854 (inactive) and 0.424, respectively. Moreover, the cell count in experiment [11] (setting [19]) was 8550; in [11] (setting [20]), 10000. Further, the z-score in [13] (setting [21]) is 0.561 (inactive); in [13] (setting [22]), -0.261; in experiment [14], 0.385 (inactive).

As usually defined, the inhibition is the relative decrease from the control value, in per cent. One may read the viability as a read-out of living cells in per cent, often relative to untreated cells.

These data come from PubChem BioAssay.
